# Test results taken from PMC7862700, “An all-to-all approach to the identification of sequence-specific readers for epigenetic DNA modifications on cytosine”.
# How the values were obtained:
# Experiment in all cases: DAPPL (digital affinity profiling via proximity ligation, sequencing); 10 mM Tris-HCl pH 7.5, 50 mM NaCl, 1 mM DTT, 4% glycerol, room temperature, 30 min; GST-TFs on glutathione beads, 16-mer random dsDNA library, 0.1% formaldehyde crosslink after washing; high values mean tight binding
# [1] = target: T1, FLI1 (Homo sapiens, UniProt Q01543 1-452); conditions: protein: recombinant; tags: N-terminal GST; dsDNA, one strand shown
# T1 sequence: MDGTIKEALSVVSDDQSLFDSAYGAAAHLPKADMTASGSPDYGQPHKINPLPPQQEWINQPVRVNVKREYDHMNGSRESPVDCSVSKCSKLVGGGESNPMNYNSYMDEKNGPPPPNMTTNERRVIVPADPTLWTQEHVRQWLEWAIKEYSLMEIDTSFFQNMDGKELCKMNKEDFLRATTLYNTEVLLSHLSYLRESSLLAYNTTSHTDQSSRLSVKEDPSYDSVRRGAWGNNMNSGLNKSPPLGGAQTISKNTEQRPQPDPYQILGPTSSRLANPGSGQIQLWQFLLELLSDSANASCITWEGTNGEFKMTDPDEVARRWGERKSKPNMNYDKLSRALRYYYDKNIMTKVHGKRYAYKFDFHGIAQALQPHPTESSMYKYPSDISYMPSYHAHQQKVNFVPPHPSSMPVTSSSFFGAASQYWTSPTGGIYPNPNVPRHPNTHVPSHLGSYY
# How it was run: (§1)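 Sequencing on an Illumina NextSeq500 followed washing, crosslinking with 0.1% formaldehyde, proximity ligation (BsaI/T4 ligase, 1 h, 37 °C) and PCR amplification of pools that had been incubated for 30 min at room temperature with 200 nmole of a random double-stranded 16-mer DNA library in Tris/NaCl/DTT/glycerol buffer. Each pool held DNA-barcoded human transcription factors, expressed in yeast as GST fusions and captured on glutathione beads, plus a tag-only sample. Binding signal is a hexamer's read frequency for a factor divided by its frequency in the tag-only sample.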
# [2] = target: T2, ELK1 (Homo sapiens, UniProt P19419 1-428); conditions: protein: recombinant; tags: N-terminal GST; dsDNA, one strand shown
# T2 sequence: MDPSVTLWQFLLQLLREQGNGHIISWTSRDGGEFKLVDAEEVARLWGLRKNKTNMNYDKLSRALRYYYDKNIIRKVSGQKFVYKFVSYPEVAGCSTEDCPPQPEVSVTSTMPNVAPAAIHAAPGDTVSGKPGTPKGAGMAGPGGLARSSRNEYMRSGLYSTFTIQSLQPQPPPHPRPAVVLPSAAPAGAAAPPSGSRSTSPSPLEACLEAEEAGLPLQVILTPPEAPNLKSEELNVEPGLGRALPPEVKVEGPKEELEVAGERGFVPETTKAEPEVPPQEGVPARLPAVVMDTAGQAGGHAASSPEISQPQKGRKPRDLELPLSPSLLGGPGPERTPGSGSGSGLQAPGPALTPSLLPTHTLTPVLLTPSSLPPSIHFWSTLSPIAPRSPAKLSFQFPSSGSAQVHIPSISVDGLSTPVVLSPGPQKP
# How it was run: as §1
# [3] = target: T3, GABPA (Homo sapiens, UniProt Q06546 1-454); conditions: protein: recombinant; tags: N-terminal GST; dsDNA, one strand shown
# T3 sequence: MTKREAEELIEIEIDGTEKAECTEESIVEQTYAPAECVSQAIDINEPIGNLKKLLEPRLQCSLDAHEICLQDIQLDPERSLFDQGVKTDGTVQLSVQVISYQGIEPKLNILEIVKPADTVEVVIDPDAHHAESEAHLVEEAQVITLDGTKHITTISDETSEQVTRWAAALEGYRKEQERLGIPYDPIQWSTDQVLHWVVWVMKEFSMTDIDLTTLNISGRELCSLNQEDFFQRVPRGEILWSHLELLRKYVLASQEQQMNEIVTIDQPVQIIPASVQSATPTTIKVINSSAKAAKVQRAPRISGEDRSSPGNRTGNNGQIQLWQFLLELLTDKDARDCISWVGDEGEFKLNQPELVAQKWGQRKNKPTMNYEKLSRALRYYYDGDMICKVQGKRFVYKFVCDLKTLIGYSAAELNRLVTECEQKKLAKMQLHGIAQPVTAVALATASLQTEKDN
# How it was run: as §1
# [4] = target: T4, ERG (Homo sapiens, UniProt P11308 1-479); conditions: protein: recombinant; tags: N-terminal GST; dsDNA, one strand shown
# T4 sequence: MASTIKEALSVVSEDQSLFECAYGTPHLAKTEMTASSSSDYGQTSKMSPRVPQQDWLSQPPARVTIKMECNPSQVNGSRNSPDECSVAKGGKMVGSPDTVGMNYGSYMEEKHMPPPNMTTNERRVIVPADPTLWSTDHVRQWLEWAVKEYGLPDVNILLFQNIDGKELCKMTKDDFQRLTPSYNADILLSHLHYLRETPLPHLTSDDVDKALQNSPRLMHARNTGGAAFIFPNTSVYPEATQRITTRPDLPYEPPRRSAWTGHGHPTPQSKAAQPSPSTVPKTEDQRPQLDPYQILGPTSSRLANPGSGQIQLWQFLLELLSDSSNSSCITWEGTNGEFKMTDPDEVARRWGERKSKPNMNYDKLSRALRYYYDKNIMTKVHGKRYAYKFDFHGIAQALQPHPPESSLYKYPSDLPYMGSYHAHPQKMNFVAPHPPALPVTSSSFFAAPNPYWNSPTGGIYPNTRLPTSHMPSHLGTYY
# How it was run: as §1
# [5] = target: ELF1 (Homo sapiens, UniProt P32519 1-619); conditions: protein: recombinant; tags: N-terminal GST; dsDNA, one strand shown
# Chain of ELF1 (P32519 whole entry): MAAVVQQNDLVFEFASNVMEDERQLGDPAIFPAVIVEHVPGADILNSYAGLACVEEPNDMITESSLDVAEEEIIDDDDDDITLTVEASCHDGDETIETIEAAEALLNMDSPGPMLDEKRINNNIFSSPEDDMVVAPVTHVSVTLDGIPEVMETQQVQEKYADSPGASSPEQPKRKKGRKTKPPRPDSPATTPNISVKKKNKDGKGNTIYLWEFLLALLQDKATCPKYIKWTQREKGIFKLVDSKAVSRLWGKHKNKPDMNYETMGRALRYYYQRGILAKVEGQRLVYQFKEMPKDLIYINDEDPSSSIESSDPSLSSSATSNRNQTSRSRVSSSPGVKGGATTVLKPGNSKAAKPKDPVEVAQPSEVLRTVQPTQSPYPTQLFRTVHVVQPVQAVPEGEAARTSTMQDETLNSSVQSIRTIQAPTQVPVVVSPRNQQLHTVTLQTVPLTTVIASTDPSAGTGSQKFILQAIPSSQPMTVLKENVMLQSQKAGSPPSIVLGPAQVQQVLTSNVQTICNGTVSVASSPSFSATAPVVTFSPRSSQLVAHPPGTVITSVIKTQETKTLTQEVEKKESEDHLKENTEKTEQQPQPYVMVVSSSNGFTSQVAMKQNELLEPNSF
# How it was run: as §1
# [6] = target: T5, EHF (Homo sapiens, UniProt Q9NZC4 1-300); conditions: protein: recombinant; tags: N-terminal GST; dsDNA, one strand shown
# T5 sequence: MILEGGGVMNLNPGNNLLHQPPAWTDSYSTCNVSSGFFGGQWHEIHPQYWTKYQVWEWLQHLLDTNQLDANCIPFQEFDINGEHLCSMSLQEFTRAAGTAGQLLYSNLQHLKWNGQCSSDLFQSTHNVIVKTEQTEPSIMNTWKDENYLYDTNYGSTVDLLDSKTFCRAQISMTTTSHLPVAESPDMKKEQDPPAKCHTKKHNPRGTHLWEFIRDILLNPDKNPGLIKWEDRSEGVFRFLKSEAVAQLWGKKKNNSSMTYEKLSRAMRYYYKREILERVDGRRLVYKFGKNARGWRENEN
# How it was run: as §1
# [7] = target: SPI1 (Homo sapiens, UniProt P17947 1-270); conditions: protein: recombinant; tags: N-terminal GST; dsDNA, one strand shown
# How it was run: as §1
# [8] = target: SPIB (Homo sapiens, UniProt Q01892 1-262); conditions: protein: recombinant; tags: N-terminal GST; dsDNA, one strand shown
# Chain of SPIB (Q01892 whole entry): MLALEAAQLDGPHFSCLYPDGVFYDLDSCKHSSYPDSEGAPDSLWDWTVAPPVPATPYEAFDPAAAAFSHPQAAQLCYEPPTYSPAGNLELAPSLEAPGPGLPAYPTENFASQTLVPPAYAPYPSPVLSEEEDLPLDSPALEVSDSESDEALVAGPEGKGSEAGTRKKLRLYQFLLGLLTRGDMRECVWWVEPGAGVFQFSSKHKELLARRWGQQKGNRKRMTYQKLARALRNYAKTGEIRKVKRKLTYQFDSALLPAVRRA
# How it was run: as §1
# [9] = target: T6, ELK3 (Homo sapiens, UniProt P41970 1-407); conditions: protein: recombinant; tags: N-terminal GST; dsDNA, one strand shown
# T6 sequence: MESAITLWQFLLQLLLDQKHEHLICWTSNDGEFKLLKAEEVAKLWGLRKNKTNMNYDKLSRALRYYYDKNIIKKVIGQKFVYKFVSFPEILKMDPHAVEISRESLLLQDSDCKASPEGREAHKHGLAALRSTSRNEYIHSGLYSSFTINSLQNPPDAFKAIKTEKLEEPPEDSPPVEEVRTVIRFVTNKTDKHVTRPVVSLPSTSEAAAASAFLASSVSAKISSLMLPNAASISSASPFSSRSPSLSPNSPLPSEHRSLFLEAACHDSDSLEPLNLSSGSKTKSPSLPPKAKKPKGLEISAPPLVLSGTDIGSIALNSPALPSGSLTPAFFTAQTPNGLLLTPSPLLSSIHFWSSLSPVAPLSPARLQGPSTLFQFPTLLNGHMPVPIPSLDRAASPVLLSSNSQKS
# How it was run: as §1
# [10] = target: T7, FEV (Homo sapiens, UniProt Q99581 1-238); conditions: protein: recombinant; tags: N-terminal GST; dsDNA, one strand shown
# T7 sequence: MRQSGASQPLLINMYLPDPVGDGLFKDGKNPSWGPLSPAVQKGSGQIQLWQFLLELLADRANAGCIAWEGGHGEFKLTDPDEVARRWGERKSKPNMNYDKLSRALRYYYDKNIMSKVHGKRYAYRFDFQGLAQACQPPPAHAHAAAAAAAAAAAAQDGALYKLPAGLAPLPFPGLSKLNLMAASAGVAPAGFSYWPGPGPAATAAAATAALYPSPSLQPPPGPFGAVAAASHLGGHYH
# How it was run: as §1
# [11] = target: ETV5 (Homo sapiens, UniProt P41161 1-510); conditions: protein: recombinant; tags: N-terminal GST; dsDNA, one strand shown
# Chain of ETV5 (P41161 whole entry): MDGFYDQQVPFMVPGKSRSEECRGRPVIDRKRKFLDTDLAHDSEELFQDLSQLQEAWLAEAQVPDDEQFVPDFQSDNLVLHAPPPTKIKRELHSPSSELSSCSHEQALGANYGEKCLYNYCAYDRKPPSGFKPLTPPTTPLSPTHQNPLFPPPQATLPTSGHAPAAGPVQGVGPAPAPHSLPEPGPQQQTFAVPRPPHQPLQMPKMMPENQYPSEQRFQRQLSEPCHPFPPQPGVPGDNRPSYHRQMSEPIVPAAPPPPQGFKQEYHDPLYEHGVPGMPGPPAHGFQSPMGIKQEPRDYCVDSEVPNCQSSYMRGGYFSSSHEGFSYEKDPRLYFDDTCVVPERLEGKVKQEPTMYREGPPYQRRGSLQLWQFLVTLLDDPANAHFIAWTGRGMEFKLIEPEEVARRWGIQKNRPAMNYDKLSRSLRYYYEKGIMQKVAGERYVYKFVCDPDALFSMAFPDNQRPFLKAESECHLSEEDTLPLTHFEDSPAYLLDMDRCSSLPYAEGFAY
# How it was run: as §1
# [12] = target: HSF1 (Homo sapiens, UniProt Q00613 1-529); conditions: protein: recombinant; tags: N-terminal GST; chain copies: 3; dsDNA, one strand shown
# Chain of HSF1 (Q00613 whole entry): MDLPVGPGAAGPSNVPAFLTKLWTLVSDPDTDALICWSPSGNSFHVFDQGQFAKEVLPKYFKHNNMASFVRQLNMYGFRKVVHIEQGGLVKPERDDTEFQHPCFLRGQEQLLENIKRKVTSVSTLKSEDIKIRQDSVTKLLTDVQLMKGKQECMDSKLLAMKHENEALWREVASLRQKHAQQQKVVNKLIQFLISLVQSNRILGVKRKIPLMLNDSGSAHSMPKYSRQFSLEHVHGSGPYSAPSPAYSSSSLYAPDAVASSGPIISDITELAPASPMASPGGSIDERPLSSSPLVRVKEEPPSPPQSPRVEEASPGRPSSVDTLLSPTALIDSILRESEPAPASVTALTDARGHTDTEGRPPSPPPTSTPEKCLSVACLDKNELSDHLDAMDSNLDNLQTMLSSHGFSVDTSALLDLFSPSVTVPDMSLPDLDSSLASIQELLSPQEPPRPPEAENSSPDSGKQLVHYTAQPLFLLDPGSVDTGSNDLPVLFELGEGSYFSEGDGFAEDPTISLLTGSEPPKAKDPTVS
# How it was run: as §1
# [13] = target: T8, SPIC (Homo sapiens, UniProt Q8N5J4 1-248); conditions: protein: recombinant; tags: N-terminal GST; dsDNA, one strand shown
# T8 sequence: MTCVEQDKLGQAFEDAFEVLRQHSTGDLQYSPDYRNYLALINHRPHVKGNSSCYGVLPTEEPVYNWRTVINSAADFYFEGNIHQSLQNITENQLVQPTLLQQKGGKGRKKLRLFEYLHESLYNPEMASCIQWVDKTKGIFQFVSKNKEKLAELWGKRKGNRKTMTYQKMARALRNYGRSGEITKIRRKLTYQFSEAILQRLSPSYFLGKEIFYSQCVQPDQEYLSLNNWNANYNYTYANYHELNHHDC
# How it was run: as §1
# [14] = target: ELF4 (Homo sapiens, UniProt Q99607 1-663); conditions: protein: recombinant; tags: N-terminal GST; dsDNA, one strand shown
# Chain of ELF4 (Q99607 whole entry): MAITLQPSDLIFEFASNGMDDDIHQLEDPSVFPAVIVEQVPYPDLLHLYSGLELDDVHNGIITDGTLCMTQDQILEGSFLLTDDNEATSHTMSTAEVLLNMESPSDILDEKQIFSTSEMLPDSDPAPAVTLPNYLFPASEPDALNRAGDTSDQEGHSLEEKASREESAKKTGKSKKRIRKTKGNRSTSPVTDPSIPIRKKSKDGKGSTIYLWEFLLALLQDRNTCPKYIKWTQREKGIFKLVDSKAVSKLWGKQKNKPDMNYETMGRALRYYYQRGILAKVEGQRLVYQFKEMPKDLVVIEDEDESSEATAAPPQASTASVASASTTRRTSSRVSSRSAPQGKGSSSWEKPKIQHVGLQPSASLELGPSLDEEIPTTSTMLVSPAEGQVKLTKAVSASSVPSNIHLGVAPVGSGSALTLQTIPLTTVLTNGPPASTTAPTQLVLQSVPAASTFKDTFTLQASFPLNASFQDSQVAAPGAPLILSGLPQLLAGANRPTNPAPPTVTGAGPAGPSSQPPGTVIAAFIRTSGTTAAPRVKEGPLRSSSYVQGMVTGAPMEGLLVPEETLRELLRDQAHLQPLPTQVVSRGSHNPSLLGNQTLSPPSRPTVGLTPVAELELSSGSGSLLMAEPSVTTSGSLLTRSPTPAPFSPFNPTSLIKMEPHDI
# How it was run: as §1
# [15] = target: T9, ELK4 (Homo sapiens, UniProt P28324-2 1-405); conditions: protein: recombinant; tags: N-terminal GST; dsDNA, one strand shown
# T9 sequence: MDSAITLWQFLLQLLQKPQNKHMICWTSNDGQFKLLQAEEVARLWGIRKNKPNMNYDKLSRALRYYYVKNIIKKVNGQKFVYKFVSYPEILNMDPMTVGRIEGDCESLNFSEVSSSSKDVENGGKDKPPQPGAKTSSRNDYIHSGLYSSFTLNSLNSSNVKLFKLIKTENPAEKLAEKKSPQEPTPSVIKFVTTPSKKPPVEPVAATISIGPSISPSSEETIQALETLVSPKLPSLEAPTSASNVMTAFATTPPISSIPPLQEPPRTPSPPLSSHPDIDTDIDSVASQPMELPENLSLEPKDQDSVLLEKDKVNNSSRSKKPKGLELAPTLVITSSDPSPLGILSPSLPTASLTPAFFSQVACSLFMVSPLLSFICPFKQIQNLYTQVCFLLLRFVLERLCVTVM
# How it was run: as §1
# [16] = target: T10, ETV2 (Homo sapiens, UniProt O00321 1-342); conditions: protein: recombinant; tags: N-terminal GST; dsDNA, one strand shown
# T10 sequence: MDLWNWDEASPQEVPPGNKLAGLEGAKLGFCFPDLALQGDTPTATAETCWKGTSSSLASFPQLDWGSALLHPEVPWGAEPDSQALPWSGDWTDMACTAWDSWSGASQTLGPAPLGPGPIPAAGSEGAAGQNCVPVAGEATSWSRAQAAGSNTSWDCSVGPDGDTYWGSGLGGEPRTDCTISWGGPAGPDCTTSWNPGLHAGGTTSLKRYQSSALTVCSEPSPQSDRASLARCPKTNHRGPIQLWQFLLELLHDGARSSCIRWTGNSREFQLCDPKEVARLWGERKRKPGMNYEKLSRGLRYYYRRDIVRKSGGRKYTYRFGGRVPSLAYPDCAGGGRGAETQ
# How it was run: as §1
# [17] = target: T11, ELF3 (Homo sapiens, UniProt P78545 1-371); conditions: protein: recombinant; tags: N-terminal GST; dsDNA, one strand shown
# T11 sequence: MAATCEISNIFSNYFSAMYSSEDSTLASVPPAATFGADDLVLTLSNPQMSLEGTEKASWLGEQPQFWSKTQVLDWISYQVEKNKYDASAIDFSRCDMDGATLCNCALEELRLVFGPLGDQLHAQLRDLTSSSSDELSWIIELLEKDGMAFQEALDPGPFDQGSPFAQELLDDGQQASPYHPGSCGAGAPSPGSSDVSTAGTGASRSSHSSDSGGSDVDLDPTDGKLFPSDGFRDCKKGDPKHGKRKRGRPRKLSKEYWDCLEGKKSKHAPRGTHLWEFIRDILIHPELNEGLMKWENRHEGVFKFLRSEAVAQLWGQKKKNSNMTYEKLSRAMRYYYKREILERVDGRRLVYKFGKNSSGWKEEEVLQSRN
# How it was run: as §1
# [18] = target: CRX (Homo sapiens, UniProt O43186 1-299); conditions: protein: recombinant; tags: N-terminal GST; dsDNA, one strand shown
# Chain of CRX (O43186 whole entry): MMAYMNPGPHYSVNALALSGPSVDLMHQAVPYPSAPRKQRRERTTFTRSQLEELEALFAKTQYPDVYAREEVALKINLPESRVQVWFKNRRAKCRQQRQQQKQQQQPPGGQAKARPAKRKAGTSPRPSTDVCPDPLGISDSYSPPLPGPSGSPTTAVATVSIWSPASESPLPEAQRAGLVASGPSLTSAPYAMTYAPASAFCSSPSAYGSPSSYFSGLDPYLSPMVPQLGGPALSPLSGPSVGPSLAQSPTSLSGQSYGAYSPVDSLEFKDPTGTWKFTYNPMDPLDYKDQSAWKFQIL
# How it was run: as §1
# [19] = target: ETV1 (Homo sapiens, UniProt P50549 1-477); conditions: protein: recombinant; tags: N-terminal GST; dsDNA, one strand shown
# Chain of ETV1 (P50549 whole entry): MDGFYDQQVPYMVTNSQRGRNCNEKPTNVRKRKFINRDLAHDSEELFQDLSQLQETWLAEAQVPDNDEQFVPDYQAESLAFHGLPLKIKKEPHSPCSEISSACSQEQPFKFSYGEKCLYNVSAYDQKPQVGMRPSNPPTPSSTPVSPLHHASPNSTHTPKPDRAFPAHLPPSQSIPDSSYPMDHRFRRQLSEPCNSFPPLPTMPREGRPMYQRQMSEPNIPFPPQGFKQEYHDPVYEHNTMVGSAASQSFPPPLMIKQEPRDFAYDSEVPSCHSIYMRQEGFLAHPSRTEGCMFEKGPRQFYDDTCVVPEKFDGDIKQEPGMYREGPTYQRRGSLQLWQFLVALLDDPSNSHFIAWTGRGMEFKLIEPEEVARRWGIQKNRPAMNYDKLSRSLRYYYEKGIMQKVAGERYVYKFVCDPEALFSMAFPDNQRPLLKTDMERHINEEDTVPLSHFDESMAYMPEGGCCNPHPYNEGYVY
# How it was run: as §1
sequence,measurement,setting,value
ATGGCC,binding signal,[1],"1.31 fold enrichment (6-mer frequency, TF over GST control)"
same,binding signal,[2],"1.42 fold enrichment (6-mer frequency, TF over GST control)"
same,binding signal,[3],"1.45 fold enrichment (6-mer frequency, TF over GST control)"
same,binding signal,[4],"1.46 fold enrichment (6-mer frequency, TF over GST control)"
same,binding signal,[5],"1.35 fold enrichment (6-mer frequency, TF over GST control)"
same,binding signal,[6],"1.27 fold enrichment (6-mer frequency, TF over GST control)"
same,binding signal,[7],"1.37 fold enrichment (6-mer frequency, TF over GST control)"
same,binding signal,[8],"1.39 fold enrichment (6-mer frequency, TF over GST control)"
same,binding signal,[9],"1.24 fold enrichment (6-mer frequency, TF over GST control)"
same,binding signal,[10],"1.45 fold enrichment (6-mer frequency, TF over GST control)"
same,binding signal,[11],"1.42 fold enrichment (6-mer frequency, TF over GST control)"
same,binding signal,[12],"1.23 fold enrichment (6-mer frequency, TF over GST control)"
same,binding signal,[13],"1.52 fold enrichment (6-mer frequency, TF over GST control)"
same,binding signal,[14],"1.44 fold enrichment (6-mer frequency, TF over GST control)"
same,binding signal,[15],"1.48 fold enrichment (6-mer frequency, TF over GST control)"
same,binding signal,[16],"1.41 fold enrichment (6-mer frequency, TF over GST control)"
same,binding signal,[17],"1.5 fold enrichment (6-mer frequency, TF over GST control)"
same,binding signal,[18],"1.08 fold enrichment (6-mer frequency, TF over GST control)"
same,binding signal,[19],"1.38 fold enrichment (6-mer frequency, TF over GST control)"
